Data taken from PubChem BioAssay (NCI).
Compounds without any hit were thinned out: in the full panel of roughly 83,000, 20% have a hit.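 Plates (96-well) were seeded with cells, treated with compound at one concentration, and incubated for 48 hours before percent growth was determined.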 Values without a mark were called inactive. Calls of active or inactive are those of the source. How the source made its calls: active means growth percent below 10; inactive means the rest.

Tested on: HCT-116 colon
Assay: NCI-60 one-dose screen, 48 h (100 = growth as untreated, 0 = no growth, -100 = all killed)
Conditions: 10 µM unless noted

**Q.** For `CCOC(=O)/C(C#N)=C\c1c[nH]c2ccccc12`, which growth is on record?
**A.** 100%

**Q.** With `CC(=O)N(C)N=Nc1ccc(C)cc1` as the molecule, how does the growth read?
**A.** 101%

**Q.** With `COc1cc(C(=O)N2CCN(c3ccccc3)CC2)c2ccccc2n1` as the molecule, how does the growth read?
**A.** 8.75% (active)

**Q.** Which growth does the source give for `CCOC(=O)c1ccc(NC(=O)Nc2nccs2)cc1` here?
**A.** 1.86% (active)

**Q.** How did the growth turn out when `O=c1n(CC2CO2)c(=O)n(CC2CO2)n1CC1CO1` (stereo not drawn) was run?
**A.** 57.7%

**Q.** `CCCCCCCCCCCCSC1=C(Cl)C(=O)C(OC)=C(OC)C1=O` was tested. Which growth did it give?
**A.** 16%

**Q.** How did the growth turn out when `Cc1ccc(N2C(=O)c3cccc4c(N)c(S(=O)(=O)O)cc(c34)C2=O)cc1` was run?
**A.** 102%

**Q.** With `S=C=Nc1ccc2ccccc2c1` as the molecule, how does the growth read?
**A.** 103%

**Q.** `Oc1cccnc1CN1CCCC1` was tested. Which growth did it give?
**A.** 116%

**Q.** `O=C1C=C(c2ccccc2)C(O)(c2ccccc2)C1` (stereo not drawn) was tested. Which growth did it give?
**A.** 98.4%

**Q.** Which growth does the source give for `Cc1cc(C)cc(OCC(=O)O)c1` here?
**A.** 96.9%

**Q.** Which growth does the source give for `Cc1cccc(C)c1NC(=S)/N=C\c1c(O)[nH]c(=O)[nH]c1=O` here?
**A.** 106%

**Q.** `NNC(=O)N/N=C1\C(=O)N(c2nccs2)C(=O)C(=O)C1c1nc2ccccc2s1` (stereo not drawn) was tested. Which growth did it give?
**A.** 88.7%

**Q.** How did the growth turn out when `O=[N+]([O-])c1c(O)c(CNCCCO)cc(CNCCCO)c1O` was run?
**A.** 97.4%

**Q.** Which growth does the source give for `O=C1Nc2ccccc2/C1=C\c1ccccc1O` here?
**A.** 86.3%

**Q.** `CN(C)c1ccc2c(N(C)C)cc(N(C)C)nc2c1` was tested. Which growth did it give?
**A.** 48.1%

**Q.** With `Cc1cccc(-[n+]2noc(N)n2)c1` as the molecule, how does the growth read?
**A.** 82.2%

**Q.** How did the growth turn out when `O=S(Cc1ccccc1)/C(=C/NC(=S)Nc1cc(Cl)ccc1Cl)c1ccccc1` (stereo not drawn) was run?
**A.** 109%
